# About 1,800 (0.53%) of roughly 340,000 compounds were called active. This excerpt belongs to a sample that is enriched for actives. Values without a mark were called inactive.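 The calls were made as follows: active = activation over 3 SD above normal in the single-dose calcium agonist read (cut at about 30% in these data); inactive = the rest.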
# Molecular target: D(2) dopamine receptor (Homo sapiens) (UniProt P14416)
# Assay: HTS Assay for Allosteric Agonists of the Human D2 Dopamine Receptor: Primary Screen for Agonists; also: 0% is about no effect
# Details: HEK293 T-REx D2 cells, calcium flux agonist mode; at 2 µM; hits give high values
# Excerpt: NIH Chemical Genomics Center [NCGC] NIH Molecular Libraries Probe Centers Network [MLPCN] MLPCN Grant: NS064831-01 Assay Submitter (PI): David Sibley Dopamine receptors (DARs) are involved in the etiology and/or therapy of a number of neuropsychiatric and endocrine disorders. For instance, all receptor-based antiparkinsonian drugs work via stimulating the D2 DAR subtype whereas all FDA-approved antipsychotic agents are antagonists of this receptor. […] There are three different types of allosteric modulators that we are seeking, two of which will stimulate or augment receptor signaling, allosteric agonists and potentiators, while the third, allosteric antagonists, will attenuate receptor signaling. The present primary screening assay measures compound agonism by tracking calcium flux in a […], inducible Hek293 Trex D2 cell line.
# Freshly passaged cells are plated in 1536 well black, clear bottom plates at a density of 4000 cells/well in 3 ul of complete media containing 1x tetracycline inducer. After an overnight incubation at […] in 5% CO2, cells are loaded with 2 ul of the no wash Calcium Assay Kit (ABD Bioquest) and incubated at room temperature for 30 to 90 minutes. Agonist read: A 10 cycle (1 second/cycle) baseline measurement is taken and then the FDSS online 1536 pintool delivers 23 nl of compound library (as well as dopamine controls) to the plate. The plate is measured for kinetically at 1 cycle/sec for 180 seconds and is considered to be the agonist portion of the assay (eg, compounds which activate a positive calcium response during this portion are flagged as potential agonists). Following the 180 second read, 1 ul of either an EC20 (positive modulation assay) or EC80 (negative modulation assay) is delivered by an onboard pipette head. Measurements are taken kinetically for an additional 180 seconds.
# Chain of D(2) dopamine receptor (Homo sapiens) (P14416 whole entry, looked up): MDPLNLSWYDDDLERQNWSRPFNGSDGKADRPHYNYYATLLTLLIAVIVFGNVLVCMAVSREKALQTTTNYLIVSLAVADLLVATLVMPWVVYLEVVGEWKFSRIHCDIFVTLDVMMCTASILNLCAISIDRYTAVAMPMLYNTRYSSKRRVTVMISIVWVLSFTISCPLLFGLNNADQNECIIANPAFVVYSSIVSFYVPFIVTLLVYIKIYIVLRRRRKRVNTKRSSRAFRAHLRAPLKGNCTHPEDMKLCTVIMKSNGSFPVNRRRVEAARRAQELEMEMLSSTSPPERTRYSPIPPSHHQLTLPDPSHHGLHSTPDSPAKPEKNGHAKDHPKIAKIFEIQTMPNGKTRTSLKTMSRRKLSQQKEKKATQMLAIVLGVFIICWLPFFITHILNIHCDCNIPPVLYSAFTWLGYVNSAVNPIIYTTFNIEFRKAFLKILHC
row,SMILES,activation
1,O=S(=O)(c1ccc(OCC(O)CN2CCN(c3ccccc3Cl)CC2)cc1)N1CCOCC1 (centres undefined),-0.884%
2,CCOc1ccc(NC(=O)Cn2cc(C(=O)c3ccc(C)cc3)c(=O)c3cc4c(cc32)OCCO4)cc1,-0.524%
3,Cc1ccc(NC(=O)O/N=C/c2cccc([N+](=O)[O-])c2)cc1,1.09%
4,CC(C)(C)C(=O)OCc1nc(-c2ccc(O)c(O)c2)cs1,73.8% (active)
5,O=C(NCCCN1CCN(c2ccccc2F)CC1)C1CCC(=O)N1C1CCCCC1 (centres undefined),68.8% (active)
6,O=C(NCc1ccc(Cl)cc1)c1ccc2c(c1)nnn2C1CCCC1,-0.221%
7,CCn1c(=O)n(CC)c2cc(N3CCCC3)c(NC(=O)c3ccccc3Br)cc21,36.9% (active)
8,OC(COc1cccc2ccccc12)CN1CCN(c2ccccn2)CC1 (centres undefined),66.3% (active)
9,Cc1ccc(O)c(-c2cc(C(=O)NCc3ccccc3)[nH]n2)c1,0.766%
10,O=C(NC1CCCCC1)c1ccc2c(=O)n(CC3CCCO3)c(=O)[nH]c2c1 (centres undefined),31.5% (active)
11,O=C(c1ccc2c(c1)N(Cc1ccccc1)C(=O)c1ccccc1S2(=O)=O)N1CCCC1,1.63%
12,Cn1c(=O)cc(OCC(=O)N2CCN(c3ccccc3)CC2)c2ccccc21,0.681%
13,COc1cccc(NC(=O)c2ccc3nc(CCc4ccccc4)oc3c2)c1,0.0569%
14,Cc1ccc(-n2c(=O)c3cccnc3n2CC(=O)NCc2ccc(F)cc2)cc1C,0.0353%
15,CCN1CCN(CCCNC(=O)c2ccc3c(c2)sc2nc(-c4ccc(OC)cc4)cn23)CC1,1.86%
16,Cc1ccc(F)cc1NC(=O)N1CCCN(c2ccc(C(F)(F)F)cn2)CC1,0.948%
17,O=C(CN1CCN(c2ncccn2)CC1)Nc1ccccc1C(F)(F)F,57.8% (active)
18,Cn1c(C(=O)NCCCN2CCN(c3cccc(Cl)c3)CC2)cc2c(=O)n(C)c3ccccc3c21,60.1% (active)
19,CCCCC(=O)NNC(=S)NC(=O)C(c1ccccc1)c1ccccc1,52.5% (active)
20,CCOc1cc(-c2nnc(SCC(=O)NC3CCCC3)nc2-c2ccc(OC)c(OCC)c2)ccc1OC,0.392%
21,O=C(CN1CCCCCC1)Nc1ccc(S(=O)(=O)N2CCCCC2)cc1,-2.81%
22,CCCN(CCC)c1nc2c(C)cccn2c(=O)c1/C=C1/SC(=S)N(Cc2ccco2)C1=O,9.37%
23,O=C(CSC1CC(=O)N(CCc2ccccc2)C1=O)Nc1ccc(Cl)cc1 (centres undefined),49.2% (active)

row,SMILES,activation
1,COc1ccccc1OCC(=O)Nc1nnc2n1CCS2,-1.11%
2,O=C(c1ccc(Br)o1)N1CCN(CCOc2ccccc2)CC1,67.9% (active)
3,O=S(=O)(NCCc1nnc2ccc(SCc3ccc(Cl)cc3Cl)nn12)c1ccccc1,0.55%
4,COc1cccc(CNC(=O)C2CCCN(c3ncnc4c3nc3n4CCCCC3)C2)c1 (centres undefined),-0.0991%
5,COc1cc(NS(=O)(=O)c2ccc3c(c2)OCC(C(=O)N2CCCC2)O3)cc(OC)c1 (centres undefined),0.531%
6,CS(=O)(=O)N1CCC(C(=O)N2CCN(c3ccccc3)CC2)CC1,6.31%
7,COc1ccc2oc(=O)cc(CN3CCOCC3)c2c1,0.172%
8,Cn1c(C(=O)NCCc2ccsc2)cc2c(=O)n(C)c3ccccc3c21,0.0188%
9,CCOC(=O)c1nnn2c3ccccc3c(=O)n(C)c12,0.451%
10,COC(=O)C1=C(c2ccccc2)c2ccccc2S(=O)(=O)N1CC(=O)Nc1ccccc1C(F)(F)F,-0.526%
11,CCOC(=O)c1c(C)[nH]c(C)c1S(=O)(=O)NCC(=O)NCc1cccc(C)c1,0.112%
12,CCn1c(=O)cc(OCC(=O)NCCCN2CCN(c3cccc(Cl)c3)CC2)c2ccccc21,72.9% (active)
13,CCS(=O)(=O)N1CCC(N2CCN(c3ccccc3)CC2)CC1,68% (active)
14,CCn1cc(C(=O)N2CCN(c3cc(Cl)ccc3C)CC2)c(=O)c2cc(S(=O)(=O)N3CCCC3)ccc21,0.428%
15,COc1ccc(CN2CC(C(=O)NCCN3CCN(c4ccccc4F)CC3)CC2=O)cc1 (centres undefined),0.792%
16,COc1cccc(CNC(=O)C(=O)NCC(c2cccs2)S(=O)(=O)c2ccccc2)c1 (centres undefined),17.6%
17,CC(C)OC(=O)C(C#N)c1nc2ccccc2nc1N1CCN(Cc2ccccc2)CC1 (centres undefined),0.138%
18,O=C(/C=C/c1cn(CC(O)CN2CCc3ccccc32)c2ccccc12)c1ccc(Br)cc1 (centres undefined),2.61%
19,COc1cc(OC)c(OC)cc1/C=C/c1nc2ccccc2c(=O)n1-c1ccc(Br)c(C)c1,1.46%
20,Cc1c(CCNC(=O)c2ccc(C(F)(F)F)cc2)sc2nc(-c3ccc(F)cc3)nn12,-2.35%
21,CCc1ccccc1NC(=O)c1ccc(F)c(S(=O)(=O)NC2CCCCCC2)c1,0.52%
22,CC1(c2ccc(Cl)cc2)NC(=O)N(CC(=O)c2ccc3c(c2)OCO3)C1=O (centres undefined),6.26%
23,O=C(c1ccco1)N1CCN(Cc2cccc(C(F)(F)F)c2)CC1,59.9% (active)

row,SMILES,activation
1,Cc1ccc2c(=O)oc(N(C)C)nc2c1,-0.369%
2,CCO[C@@H]1OC(C(=O)NCc2nc3ccccc3[nH]2)=C[C@H](C2CCCCC2)[C@H]1CCCO,-0.239%
3,O=c1cc(CN2CCN(c3cccc(Cl)c3)CC2)c2cc3c(cc2o1)CCCC3,-0.276%
4,C=CCNC(=O)/C=C/c1ccc(C(C)C)cc1,0.0403%
5,CCOc1cc2[nH]c(=S)n(CCN3CCCCC3C)c(=O)c2cc1OCC (centres undefined),30.2% (active)
6,CC1CCN(CC(O)COc2ccc(C(=O)c3ccccc3)cc2)CC1 (centres undefined),-0.0837%
7,O=C(COc1coc(CN2CCN(c3ccccc3)CC2)cc1=O)N1CCc2ccccc21,-0.514%
8,CCOc1ccc(CNC(=O)c2cccc(Nc3nc4ccccc4n4nnnc34)c2)cc1OC,0.495%
9,CC(C)CCN1CCN(Cc2ccc(C(F)(F)F)cc2)CC1CCO (centres undefined),-0.55%
10,COc1ccc(CCn2cc3c(c2-c2ccc(Br)cc2)c(=O)n(C)c(=O)n3C)cc1OC,-0.343%
11,CC(CCc1ccc(O)cc1)NCc1ccc(Cl)cc1Cl (centres undefined),32.8% (active)
12,c1ccc(-c2ccc(OCCN3CCOCC3)cc2)cc1,0.22%
13,CCOc1ccccc1N1CCN(C(=O)COc2ccc3c(C)cc(=O)oc3c2)CC1,-0.577%
14,O=C1Nc2ccccc2/C1=C/c1ccnc2ccccc12,1.57%
15,Cc1ccc(C)c(N2CCN(C(=O)Cn3nc(C)c4sc5ccccc5c4c3=O)CC2)c1,-0.843%
16,CCN(CCCNC(=O)c1ccc2c(c1)NC(=O)CN2C)c1cccc(C)c1,37.3% (active)
17,Cc1onc(C(=O)NN)c1-c1csc(COc2ccccc2)n1,-1.45%
18,Cc1cccn2c(=O)c(/C=C(\C#N)C(N)=O)c(N3CCCCCC3)nc12,-0.181%
19,CCOC(=O)c1cccc(NC(=O)C2CCN(c3ncnc4c3nc3n4CCCCC3)CC2)c1,-0.296%
20,CC1CCN(c2c(NCc3ccc(C(=O)NCc4ccccc4)cc3)c(=O)c2=O)CC1,-1.43%
21,Cc1nc(SCC(=O)N2CCN(c3ccccc3)CC2)[nH]c(=O)c1C,16%
22,CCOc1cc(C2c3c(-c4ccc(Br)cc4)n[nH]c3C(=O)N2c2ccc(Cl)cc2)ccc1O (centres undefined),0.413%
23,CC1CCCCN1S(=O)(=O)c1ccc(F)c(C(=O)Nc2ccccc2C(F)(F)F)c1 (centres undefined),0.192%

row,SMILES,activation
1,O=C(NCc1cccs1)C1CCN(S(=O)(=O)c2ccc(Cl)cc2)CC1,0.13%
2,OCC1(Cc2ccccc2)CCN(Cc2cc3ccccc3o2)CC1,58.8% (active)
3,O=C(CC1C(=O)NCCN1C(=O)c1ccc([N+](=O)[O-])cc1)Nc1cccc(Cl)c1 (centres undefined),-0.121%
4,COc1ccc(-c2nn3c(=O)cc(CN4CCN(C(=O)c5ccc(OC)c(OC)c5)CC4)nc3s2)cc1,0.0582%
5,OC(COCc1ccco1)CN1CCN(c2ccccc2)CC1 (centres undefined),85.6% (active)
6,CCc1ccc(Sc2cc(C(=O)NCCCOC(C)C)c3ccccc3n2)cc1,0.0547%
7,Cc1ccc(C)c(CN2C(=O)c3ccccc3S(=O)c3ccc(C(=O)N4CCOCC4)cc32)c1 (centres undefined),0.908%
8,CCc1cccc(CC)c1NC(=O)Cn1c(=O)c(-c2cc(C)ccc2NC(C)=O)nc2ccccc21,0.924%
9,COc1cc(Cl)c(NC(=O)C(NS(=O)(=O)c2cccs2)C(C)C)c(OC)c1 (centres undefined),0.0329%
10,Cc1cc(C)c2oc(C(=O)Nc3c(C(=O)Nc4ccccc4)oc4ccccc34)cc(=O)c2c1,0.443%
11,CCOc1cc(-c2cc(-c3ccc(NC(C)=O)cc3)nc(N)c2C#N)ccc1O,0.571%
12,O=C(NCc1ccccc1Cl)c1ccc2c(=O)n(CC3CCCO3)c(=S)[nH]c2c1 (centres undefined),-2.85%
13,CC1=Nc2cc(C(=O)NCc3ccc(C)cc3)ccc2Sc2ccc(Cl)cc21,0.834%
14,Cn1c(CCN2CCCCCC2)nc2cc(NC(=O)Nc3ccccc3)ccc21,1.58%
15,COc1ccc(OCCCn2cccc2/C=C2/C(=N)N3OC(C)=CC3=NC2=O)cc1,-1.02%
16,Cc1cc(C)cc(NC(=O)Cn2c(=O)c3ccccc3n3nncc23)c1,0.456%
17,COc1ccccc1NC(=O)CCN1CCN(c2ccc(Cl)cc2)CC1,-0.695%
18,Cc1ccc2ncc(C(=O)Nc3ccc(OC(F)(F)F)cc3)c(=O)n2c1,-0.574%
19,CCn1c(=O)cc(OCC(=O)Nc2cc(Cl)c(OC)cc2OC)c2ccccc21,-0.253%
20,Cc1nc(N2CCN(c3ccccn3)CC2)c2c(C)c(C(=O)Nc3ccc(F)cc3)sc2n1,-0.199%

# Reference: PubChem BioAssay AID485358 (National Center for Advancing Translational Sciences (NCATS), 2010)
